Screening results as filed in PubChem BioAssay.
CYP2C9 inh = blocks human cytochrome P450 2C9; CYP2C9 Supersomes, luciferin-H conversion, luminescence; AID 777; hit rate 20% among 96,000; inhibition, % at 5 µM; P11712;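 active means blocking of liver enzyme CYP2C9 beyond about 50% at 5 µM, limit read from the data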
Target sequence (P11712 whole entry, looked up): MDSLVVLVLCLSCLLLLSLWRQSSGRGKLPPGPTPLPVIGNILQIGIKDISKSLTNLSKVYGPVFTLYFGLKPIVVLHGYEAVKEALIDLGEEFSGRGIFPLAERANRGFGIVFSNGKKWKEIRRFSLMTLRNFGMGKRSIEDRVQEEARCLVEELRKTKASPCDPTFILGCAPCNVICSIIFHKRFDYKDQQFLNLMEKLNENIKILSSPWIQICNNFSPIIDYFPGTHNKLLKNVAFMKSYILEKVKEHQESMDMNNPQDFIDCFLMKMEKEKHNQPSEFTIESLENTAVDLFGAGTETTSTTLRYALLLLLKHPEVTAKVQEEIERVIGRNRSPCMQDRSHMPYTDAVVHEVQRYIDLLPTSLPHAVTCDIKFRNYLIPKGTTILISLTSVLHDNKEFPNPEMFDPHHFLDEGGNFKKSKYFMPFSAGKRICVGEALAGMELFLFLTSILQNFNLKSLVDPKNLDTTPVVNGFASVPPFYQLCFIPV
CYP2C19 inhib = inhibitors of human CYP2C19. AID 778. hit rate 21% among 96,000. P33261. inhibition, % at 5 µM. CYP2C19 Supersomes, luciferin-H EGE luminescence, 30 min;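 active means CYP2C19 inhibition above a set limit at 5 µM in the primary screen, cut at about 50% in these data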
CYP2C9 activ = activators of human CYP2C9; P11712; recombinant CYP2C9, luciferin-H conversion, luminescence; active compounds read high; factor 1 = untreated enzyme, 0 = blocked; activation factor at 5 µM; hit rate 1.4% among 96,000;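 active means activation factor of 2 or more for CYP2C9 at a 5 µM dose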
Measles CPE = protection of cells from measles virus | Measles virus-infected cells, CPE protection, absorbance | protection (pct of control), % at 4 µM | hit rate 1.5% among 140,000; in the data active means protection mostly above about 24%, no sharp cut-off; inactive means mostly below about 26%
CYP2C19 activ = increases human CYP2C19 enzyme activity | P33261 | recombinant CYP2C19, luciferin-H EGE luminescence; active compounds read high; 0 = fully inhibited enzyme, 1 = untreated enzyme | activation factor at 5 µM | 96,000 tested, under 10 active | AID 1025;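 active means activation factor of at least 2 at 5 µM in the primary screen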
Of the large screens only hits and unclear results are named; the others gave an inactive call. Most compounds without a hit are left out; they make up all but 22% or so of the library.

O=C(c1ccc(CSc2nc3ccncc3[nH]2)cc1)N1CCN(c2cccc(Cl)c2)CC1	none (no result: CYP2C9 inh, CYP2C19 inhib, CYP2C9 activ, CYP2C19 activ)
O=C(/C=C/c1ccccc1)N1CCN(c2c(Cl)cccc2[N+](=O)[O-])CC1	none (no result: CYP2C9 inh, CYP2C19 inhib, CYP2C9 activ, CYP2C19 activ)
O=C(CNC(=O)c1cccc(Br)c1)NCCc1nc2ccccc2[nH]1	none
Cc1ccc(N2C(=O)CSC2c2cccnc2)cc1F (centres undefined)	none
O=C(CSc1nnc(CNc2ccc(F)cc2)n1Cc1ccccc1)NCc1ccccc1	none (no result: CYP2C9 inh, CYP2C19 inhib, CYP2C9 activ, CYP2C19 activ)
CN1c2ccsc2C(O)=C(C(=O)Nc2ccccc2)S1(=O)=O	CYP2C9 inh 73
COc1ccc(NC(=O)c2nnn(Cc3ccc(SC)cc3)c2N)c(OC)c1	CYP2C9 activ 2.5
CN(C(=O)c1ccc(Cl)cc1)C1=CCCCC1CCC#N (centres undefined)	CYP2C19 inhib 64
CCOC(=O)C(=O)N1CCN(CC)CC1	none (no result: CYP2C9 inh, CYP2C19 inhib, CYP2C9 activ, CYP2C19 activ)
COc1ccc(C)cc1NC(=O)c1nnn(CCc2ccccc2)c1N	none
Cc1c(C(=O)NCCN2CCOCC2)oc2ccc(S(=O)(=O)N3CCCCCC3)cc12	none
Cc1ccc(-c2nnc(SCC(=O)Nc3ccccc3N3CCOCC3)o2)cc1	none
Cc1cccc(NC(=O)C(=O)NCCCc2ccccc2)c1	none (no result: CYP2C9 inh, CYP2C19 inhib, CYP2C9 activ, CYP2C19 activ)
O=C(O)[C@@H]1CCCC[C@@H]1C(=O)N1CCc2ccccc2C1CN1C(=O)c2ccccc2C1=O (some centres undefined)	Measles CPE 64
COc1ccc(C)cc1N1C(=N)/C(=C2/Nc3ccccc3S2)C(c2ccccc2)C1=O (centres undefined)	none (no result: CYP2C9 inh, CYP2C19 inhib, CYP2C9 activ, CYP2C19 activ)
CN(C)/C=C1/Sc2ccccc2C1=O	none
c1cc2nncn2nc1N1CCCC1	CYP2C19 inhib 52.8
Cc1cc(Cl)ccc1OC(C)C(=O)NCCc1ccc2c(c1)OCCO2 (centres undefined)	none (no result: CYP2C9 inh, CYP2C19 inhib, CYP2C9 activ, CYP2C19 activ)
O=C(CCCOc1ccc(Cl)cc1Cl)NNC(=O)c1ccc(NC(=O)c2ccccc2)cc1	none (no result: CYP2C9 inh, CYP2C19 inhib, CYP2C9 activ, CYP2C19 activ)
CCOc1ccc(N2CC(C(=O)Nc3ccc(S(=O)(=O)N4CCOCC4)cc3)CC2=O)cc1 (centres undefined)	CYP2C9 inh 57.4
CC1CN(S(=O)(=O)c2cccs2)CC(C)O1 (centres undefined)	none
O=C(Cc1coc2ccc3ccccc3c12)NCc1ccccc1	CYP2C19 inhib 86.2, CYP2C9 activ 2.8
Cc1nc(NC(=O)CC(C)C)sc1-c1csc(Nc2ccc(Cl)cc2)n1	CYP2C19 inhib 51
COc1ccc(OC)c(NS(=O)(=O)c2ccc3c(c2)CCC(=O)N3)c1	CYP2C19 inhib 53
CCN(CC)S(=O)(=O)c1ccc2oc(SCc3ccc(F)cc3)nc2c1	CYP2C9 inh 68.8
CCOC(=O)C1CCN(CCC(=O)Nc2ccccc2Cl)CC1	none (no result: CYP2C9 inh, CYP2C19 inhib, CYP2C9 activ, CYP2C19 activ)
COc1cccc(C(=O)Nc2nc(-c3ccc4c(c3)OCO4)cs2)c1	none
Cc1cccc(-c2noc(CN(C(=O)c3c(-c4ccccc4Cl)noc3C)C(C)C)n2)c1	CYP2C9 inh 63.1, CYP2C19 inhib 91.2
Cn1c(CSc2ccccc2)c(C#N)c2ccccc21	CYP2C19 inhib 75
CCOC(=O)c1cccc(NC(=O)c2cccnc2)c1	none
Cc1ccc(OCC(=O)NNC(=O)C(=O)N2CCCC2)c(C)c1	none (no result: CYP2C9 inh, CYP2C19 inhib, CYP2C9 activ, CYP2C19 activ)
CC1=CC(C)(C)Nc2ccc(OC(=O)CN3C(=O)CCC3=O)cc21	none
CCC(=O)c1ccc(OCCSc2ncccn2)cc1	none
O/N=C/c1cccn1-c1ccc(O)cc1	CYP2C9 activ 3
Cn1cnc2cc(NS(=O)(=O)c3ccc(Br)cc3)ccc21	CYP2C9 inh 68.8, CYP2C19 inhib 93.0
Clc1cccc(CON/C=N/c2ncnc3sccc23)c1	CYP2C9 inh 50.5, CYP2C19 inhib 80.5
CCOc1ccc(Cl)cc1S(=O)(=O)N1CCN(c2ccc(F)cc2)CC1	CYP2C19 inhib 100, CYP2C9 activ 2.4
Cc1cc(-c2nnc(SCC(=O)N3C(C)CCCC3C)o2)no1 (centres undefined)	CYP2C19 inhib 56
COC(=O)[C@@H]1CC[C@H](C)[C@@H](c2ccc(C)cc2)N1C(=O)c1ccc(/C=N/O[C@@H](C)CN2CCCCc3nc(C)c(C)cc32)cc1	none (no result: CYP2C9 inh, CYP2C19 inhib, CYP2C9 activ, CYP2C19 activ)
CCOc1ccc(Nc2nc(Cc3nnc(SCC(=O)NCC4CCCO4)n3C)cs2)cc1 (centres undefined)	none
O=C(Nc1ccccc1F)c1ccc(CNS(=O)(=O)c2cccc(C(F)(F)F)c2)cc1	none
CCSc1nc(N)c2c3c(sc2n1)CCC3	CYP2C19 inhib 96
CCC(C)NC(=S)N(CCc1ccccc1)Cc1cc2cc(OC)c(OC)cc2[nH]c1=O (centres undefined)	none (no result: CYP2C9 inh, CYP2C19 inhib, CYP2C9 activ, CYP2C19 activ)
NC(N)=Nc1nc(CCN2C(=O)c3ccccc3C2=O)cs1	CYP2C19 inhib 55.2
COC(=O)c1ccc(OC(=O)c2cccnc2)cc1	none (no result: CYP2C9 inh, CYP2C19 inhib, CYP2C9 activ, CYP2C19 activ)
CC1(C)Cc2cccc(OCC(=O)Nc3ccccc3N3CCOCC3)c2O1	CYP2C9 inh 56.4, CYP2C19 inhib 90.9
Cc1ccc(NC(=O)C2=C(O)c3sccc3N(C)S2(=O)=O)cc1	CYP2C9 inh 64
CCN(CCO)C(=O)C(c1ccccc1)c1ccccc1	none
CCn1c(CNc2ccc(C)cc2)nnc1SCC(=O)NCc1ccccc1	CYP2C19 inhib 78
Cc1c(C(=O)NCC2COc3ccccc3O2)oc2ccc(S(=O)(=O)N3CCOCC3)cc12 (centres undefined)	CYP2C9 inh 55.8
COc1c(S(=O)(=O)N2CCN(c3ccc(F)cc3)CC2)ccc(Cl)c1Cl	CYP2C19 inhib 61
CCOC(=O)CSc1nc2ccc(N3CCOCC3)cc2c(=O)n1Cc1ccccc1	CYP2C9 inh 83, CYP2C19 inhib 76
Cc1ccc(-c2nnc(SCC(=O)N3CCCC3)o2)cc1C	CYP2C19 inhib 52.6
Cc1nn(C)cc1-c1n[nH]c(=S)n1-c1ccc(Cl)cc1	none (no result: CYP2C9 inh, CYP2C19 inhib, CYP2C9 activ, CYP2C19 activ)
CC(c1ccccc1)N1CCn2c(nc3cc(NC(=O)NC4CCCCC4)ccc32)C1 (centres undefined)	none
O=C(O)c1ccccc1O	Measles CPE 42.7 (no result: CYP2C9 inh, CYP2C19 inhib, CYP2C9 activ, CYP2C19 activ)
Cc1c(NC(=O)C(C)Sc2ccc3ccccc3n2)c(=O)n(-c2ccccc2)n1C (centres undefined)	none
COc1ccc(Nc2ncnc3c2cnn3Cc2ccccc2)cc1OC	CYP2C9 inh 73, CYP2C19 inhib 84
Oc1cccc(-c2nc3c4c(ncn3n2)-c2ccccc2CC42CCCC2)c1	none
COC(=O)c1ccc(NC(=O)CN2CCN(S(=O)(=O)c3cc(Cl)ccc3OC)CC2)cc1	CYP2C19 inhib 94.7, CYP2C9 activ 2.7
CC(C)(C)NC(=O)CSc1ncnc2c1nnn2Cc1ccccc1Cl	none
Cc1cc(Oc2nnnn2-c2ccccc2)ccc1Cl	CYP2C9 inh 61.2, CYP2C19 inhib 58.2
Cc1ccc(S(=O)(=O)Nc2cc(=O)[nH]c(SCc3ccc(Cl)cc3)n2)cc1	none (no result: CYP2C9 inh, CYP2C19 inhib, CYP2C9 activ, CYP2C19 activ)
COc1ccccc1NS(=O)(=O)c1ccc(NC(=O)c2nc3nc(C)cc(C(F)F)n3n2)cc1	CYP2C9 inh 61
O=C(O)CCCNc1cc(N2CCC3(CC2)OCCO3)c2noc3c2c1C(=O)c1ccccc1-3	CYP2C9 inh 61
Nc1c2c(nc3ccc(Br)cc13)N(Cc1ccccc1)CC2	Measles CPE 28 (no result: CYP2C9 inh, CYP2C19 inhib, CYP2C9 activ, CYP2C19 activ)
Cc1ccccc1NC(=O)c1ccc(CN(c2ccccc2)S(=O)(=O)c2ccccc2)cc1	none (no result: CYP2C9 inh, CYP2C19 inhib, CYP2C9 activ, CYP2C19 activ)
Cc1ccccc1NC(=O)Nc1ccccc1C(=O)NCc1ccccc1	CYP2C9 inh 59
CC(C)(C)C1CCC(C(=O)OCC(=O)N2CCOCC2)CC1 (centres undefined)	none (no result: CYP2C9 inh, CYP2C19 inhib, CYP2C9 activ, CYP2C19 activ)
